The values below come from article PMC5101189.

Among the targets are NSL1 (UniProt Q96IY1); SPC25 (UniProt Q9HBM1); MIS12 (UniProt Q9H081); PMF1 (UniProt Q6P1K2); SPC24 (UniProt Q8NBT2); DSN1 (UniProt Q9H410); ZWINT (UniProt O95229).
Holding throughout (assay): cross-linking mass spectrometry
What all share (conditions): BS3, purified complex

Chain of NDC80, O14777 (O14777 whole entry): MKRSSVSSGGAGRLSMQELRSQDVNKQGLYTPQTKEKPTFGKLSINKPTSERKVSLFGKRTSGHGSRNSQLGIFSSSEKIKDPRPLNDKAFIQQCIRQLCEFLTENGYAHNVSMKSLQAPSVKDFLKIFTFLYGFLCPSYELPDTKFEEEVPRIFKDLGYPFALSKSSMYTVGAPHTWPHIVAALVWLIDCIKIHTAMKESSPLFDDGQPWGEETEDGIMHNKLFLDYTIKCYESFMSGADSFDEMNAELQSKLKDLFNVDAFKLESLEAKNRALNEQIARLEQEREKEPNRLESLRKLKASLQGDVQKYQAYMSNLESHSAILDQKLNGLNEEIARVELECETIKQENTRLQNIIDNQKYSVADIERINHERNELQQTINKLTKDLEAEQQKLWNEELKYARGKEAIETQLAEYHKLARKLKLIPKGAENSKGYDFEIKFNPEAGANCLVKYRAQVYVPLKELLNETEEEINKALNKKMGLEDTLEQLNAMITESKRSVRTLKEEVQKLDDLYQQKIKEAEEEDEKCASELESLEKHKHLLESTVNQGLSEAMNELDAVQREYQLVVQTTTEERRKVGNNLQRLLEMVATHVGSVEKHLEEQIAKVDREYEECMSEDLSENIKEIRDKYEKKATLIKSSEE
Chain of NSL1 (Q96IY1 whole entry): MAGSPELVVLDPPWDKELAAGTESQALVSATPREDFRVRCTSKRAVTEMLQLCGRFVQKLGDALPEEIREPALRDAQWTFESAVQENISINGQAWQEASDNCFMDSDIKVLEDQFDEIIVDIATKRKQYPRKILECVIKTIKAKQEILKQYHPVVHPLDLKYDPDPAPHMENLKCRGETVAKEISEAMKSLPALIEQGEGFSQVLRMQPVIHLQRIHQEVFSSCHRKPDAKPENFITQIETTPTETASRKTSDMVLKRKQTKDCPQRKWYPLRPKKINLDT
Chain of CENPC, Q03188 (Q03188 whole entry): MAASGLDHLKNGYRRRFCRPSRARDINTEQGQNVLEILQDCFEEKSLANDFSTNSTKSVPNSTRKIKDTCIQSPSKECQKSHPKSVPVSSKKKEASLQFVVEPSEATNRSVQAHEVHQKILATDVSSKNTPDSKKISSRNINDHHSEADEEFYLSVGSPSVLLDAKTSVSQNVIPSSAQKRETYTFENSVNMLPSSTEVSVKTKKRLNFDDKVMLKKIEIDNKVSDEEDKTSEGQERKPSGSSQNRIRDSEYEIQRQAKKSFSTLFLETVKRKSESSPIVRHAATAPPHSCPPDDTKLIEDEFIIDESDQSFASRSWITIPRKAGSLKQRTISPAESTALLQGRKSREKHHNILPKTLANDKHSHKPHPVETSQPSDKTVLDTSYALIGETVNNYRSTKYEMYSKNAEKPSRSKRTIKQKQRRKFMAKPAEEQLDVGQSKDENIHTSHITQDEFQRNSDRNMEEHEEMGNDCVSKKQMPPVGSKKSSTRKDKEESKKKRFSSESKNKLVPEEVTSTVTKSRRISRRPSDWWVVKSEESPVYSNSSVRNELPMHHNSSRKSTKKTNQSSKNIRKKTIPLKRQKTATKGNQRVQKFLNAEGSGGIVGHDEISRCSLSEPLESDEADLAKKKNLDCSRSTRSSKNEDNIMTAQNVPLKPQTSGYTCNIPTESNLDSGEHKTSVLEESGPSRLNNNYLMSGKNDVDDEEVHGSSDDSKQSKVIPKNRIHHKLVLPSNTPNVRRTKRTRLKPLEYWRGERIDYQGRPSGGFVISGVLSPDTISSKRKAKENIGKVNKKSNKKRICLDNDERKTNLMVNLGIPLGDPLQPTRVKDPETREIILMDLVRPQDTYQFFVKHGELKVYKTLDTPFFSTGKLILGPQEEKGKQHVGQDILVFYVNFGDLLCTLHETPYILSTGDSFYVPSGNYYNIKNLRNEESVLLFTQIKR
Chain of SPC24 (Q8NBT2 whole entry): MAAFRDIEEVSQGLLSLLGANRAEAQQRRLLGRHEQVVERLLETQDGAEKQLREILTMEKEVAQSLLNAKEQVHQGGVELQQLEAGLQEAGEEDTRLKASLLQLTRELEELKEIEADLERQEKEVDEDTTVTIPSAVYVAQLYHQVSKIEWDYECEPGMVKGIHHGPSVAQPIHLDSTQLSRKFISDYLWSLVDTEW
Chain of NSL1, Q96IY1 (Q96IY1 whole entry): as the sequence (Q96IY1 whole entry) above
Chain of MIS12 (Q9H081 whole entry): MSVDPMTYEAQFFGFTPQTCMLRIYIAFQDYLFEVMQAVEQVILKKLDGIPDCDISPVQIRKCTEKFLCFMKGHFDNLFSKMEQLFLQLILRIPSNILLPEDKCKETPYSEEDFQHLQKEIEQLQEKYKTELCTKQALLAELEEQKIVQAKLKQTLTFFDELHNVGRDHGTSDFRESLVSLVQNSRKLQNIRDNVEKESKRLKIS
Chain of PMF1, Q6P1K2 (Q6P1K2 whole entry): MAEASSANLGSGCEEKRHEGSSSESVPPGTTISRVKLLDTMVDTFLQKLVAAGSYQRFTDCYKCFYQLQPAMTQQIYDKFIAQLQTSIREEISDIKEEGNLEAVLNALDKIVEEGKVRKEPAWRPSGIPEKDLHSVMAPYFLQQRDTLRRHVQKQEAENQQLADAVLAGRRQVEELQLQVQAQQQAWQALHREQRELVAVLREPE
Chain of PMF1 (Q6P1K2 whole entry): as above
Chain of KNL1, Q8NG31 (Q8NG31 whole entry): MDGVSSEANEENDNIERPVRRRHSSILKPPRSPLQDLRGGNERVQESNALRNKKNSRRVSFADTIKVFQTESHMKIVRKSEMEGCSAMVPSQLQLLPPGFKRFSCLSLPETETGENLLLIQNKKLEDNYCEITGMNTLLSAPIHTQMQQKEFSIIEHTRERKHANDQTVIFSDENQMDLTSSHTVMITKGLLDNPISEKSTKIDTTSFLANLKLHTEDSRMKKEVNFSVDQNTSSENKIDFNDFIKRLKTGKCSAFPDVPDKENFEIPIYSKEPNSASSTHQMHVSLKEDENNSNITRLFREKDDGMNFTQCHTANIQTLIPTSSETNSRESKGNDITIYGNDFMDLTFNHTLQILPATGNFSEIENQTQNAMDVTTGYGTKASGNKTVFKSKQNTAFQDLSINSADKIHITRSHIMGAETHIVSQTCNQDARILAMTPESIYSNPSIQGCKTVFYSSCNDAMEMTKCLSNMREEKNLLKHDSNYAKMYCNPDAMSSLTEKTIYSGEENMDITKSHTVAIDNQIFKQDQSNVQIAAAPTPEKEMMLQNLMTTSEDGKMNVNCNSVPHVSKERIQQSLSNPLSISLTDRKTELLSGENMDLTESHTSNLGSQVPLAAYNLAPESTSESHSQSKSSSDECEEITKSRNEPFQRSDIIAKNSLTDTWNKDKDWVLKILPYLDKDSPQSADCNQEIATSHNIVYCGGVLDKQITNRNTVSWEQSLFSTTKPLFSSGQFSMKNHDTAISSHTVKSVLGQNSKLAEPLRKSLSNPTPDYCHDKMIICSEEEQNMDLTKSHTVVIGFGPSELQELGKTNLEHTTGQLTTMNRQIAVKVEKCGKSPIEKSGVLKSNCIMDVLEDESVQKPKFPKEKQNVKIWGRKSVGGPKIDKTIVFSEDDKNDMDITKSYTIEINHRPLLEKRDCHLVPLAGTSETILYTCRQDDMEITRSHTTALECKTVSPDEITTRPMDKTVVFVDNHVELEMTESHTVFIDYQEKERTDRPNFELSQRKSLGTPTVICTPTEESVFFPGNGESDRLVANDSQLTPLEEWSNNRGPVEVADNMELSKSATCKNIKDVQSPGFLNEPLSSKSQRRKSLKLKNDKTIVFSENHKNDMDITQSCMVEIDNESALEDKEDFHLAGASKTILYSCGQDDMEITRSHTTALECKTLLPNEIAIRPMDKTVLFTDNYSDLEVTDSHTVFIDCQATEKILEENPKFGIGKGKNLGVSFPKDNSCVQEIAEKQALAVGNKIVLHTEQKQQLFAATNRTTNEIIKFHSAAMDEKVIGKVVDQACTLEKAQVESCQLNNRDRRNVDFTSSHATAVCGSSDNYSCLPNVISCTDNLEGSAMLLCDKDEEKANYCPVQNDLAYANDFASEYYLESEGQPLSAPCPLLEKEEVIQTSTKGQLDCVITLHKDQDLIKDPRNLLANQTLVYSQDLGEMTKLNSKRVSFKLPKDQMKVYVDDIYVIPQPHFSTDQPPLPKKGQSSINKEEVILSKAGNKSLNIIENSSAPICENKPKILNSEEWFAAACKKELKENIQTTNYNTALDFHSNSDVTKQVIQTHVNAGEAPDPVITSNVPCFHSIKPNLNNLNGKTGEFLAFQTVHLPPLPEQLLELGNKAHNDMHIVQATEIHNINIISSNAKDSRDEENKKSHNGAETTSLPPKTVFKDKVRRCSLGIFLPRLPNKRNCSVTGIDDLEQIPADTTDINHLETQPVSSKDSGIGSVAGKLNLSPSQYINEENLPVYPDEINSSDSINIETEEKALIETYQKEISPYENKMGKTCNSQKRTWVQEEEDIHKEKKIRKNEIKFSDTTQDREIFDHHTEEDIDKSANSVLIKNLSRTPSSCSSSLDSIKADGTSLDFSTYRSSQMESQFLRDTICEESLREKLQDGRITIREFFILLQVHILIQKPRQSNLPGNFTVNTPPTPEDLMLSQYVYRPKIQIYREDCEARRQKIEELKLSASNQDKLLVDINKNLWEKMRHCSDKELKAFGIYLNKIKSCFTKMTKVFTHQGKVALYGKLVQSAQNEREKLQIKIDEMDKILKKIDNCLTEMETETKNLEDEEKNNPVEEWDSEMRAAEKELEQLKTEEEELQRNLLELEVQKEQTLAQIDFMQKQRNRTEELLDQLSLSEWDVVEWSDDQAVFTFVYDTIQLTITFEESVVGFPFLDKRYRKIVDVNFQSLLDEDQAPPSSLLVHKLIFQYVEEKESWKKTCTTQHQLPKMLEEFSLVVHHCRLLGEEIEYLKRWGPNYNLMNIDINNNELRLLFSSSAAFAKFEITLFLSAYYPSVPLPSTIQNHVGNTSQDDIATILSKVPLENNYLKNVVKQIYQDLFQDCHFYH

ZWINT, O95229: the cross-linked residues entry with NSL1 is reported as “K196 - K262”. With NSL1, Q96IY1, in the experiment with SPC25, the cross-linked residues result is given as “K275 - K203”.

As to CENPC, Q03188, the cross-linked residues result was “K45 - K81” with MIS12 and “K45 - K48” with PMF1. As to KNL1, Q8NG31, in the experiment with NSL1, the cross-linked residues entry is reported as “K2247 - K268”. In the case of PMF1, Q6P1K2, the cross-linked residues entry in the experiment with SPC24 was “K79 - K98”. On to NDC80, O14777, for which the cross-linked residues result in the experiment with DSN1 is given as “K300 - K315”; with SPC24, “K624 - K50”; in the experiment with ZWINT, “K271 - K141”.
